An excerpt weighted towards active compounds, which were near 5.4% of everything screened.
GASC-1 inh: blocks human GASC-1 demethylase activity. hit rate 0.069% among 330,000. inhibition, % at 2.35 µM. GST-JMJD2C(1-420) H3K9me3 demethylation, DELFIA europium;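 active means more than half of a compound's replicate wells show inhibition beyond 50%, single wells judged on their own value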;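 further: signal counts dimethyl H3K9 product captured on neutravidin plate; 0% = median of DMSO wells and 100% = 0.3 times that DMSO median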
Target sequence (Q9H3R0 1-420 limits assumed): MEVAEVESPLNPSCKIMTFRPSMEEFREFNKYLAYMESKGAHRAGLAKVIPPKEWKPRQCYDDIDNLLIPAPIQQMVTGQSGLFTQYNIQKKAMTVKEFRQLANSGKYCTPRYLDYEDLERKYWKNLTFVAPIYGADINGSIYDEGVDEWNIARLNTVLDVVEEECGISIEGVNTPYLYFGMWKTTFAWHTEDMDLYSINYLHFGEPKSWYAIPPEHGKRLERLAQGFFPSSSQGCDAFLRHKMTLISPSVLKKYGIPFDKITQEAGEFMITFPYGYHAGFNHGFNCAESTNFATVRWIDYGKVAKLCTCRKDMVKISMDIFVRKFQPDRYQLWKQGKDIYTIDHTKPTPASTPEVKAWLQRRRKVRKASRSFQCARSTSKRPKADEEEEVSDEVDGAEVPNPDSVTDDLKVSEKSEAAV
ALR inh: inhibitors of human sulfhydryl oxidase ALR. AID 485317. hit rate 3.8% among 290,000. purified ALR, DTT oxidation, H2O2 HRP-luminol luminescence. inhibition, % (concentration not given with the values);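 active means mean replicate inhibition above about 79%, with every replicate also reaching it, limit read from the data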
Target sequence (P55789 whole entry, looked up): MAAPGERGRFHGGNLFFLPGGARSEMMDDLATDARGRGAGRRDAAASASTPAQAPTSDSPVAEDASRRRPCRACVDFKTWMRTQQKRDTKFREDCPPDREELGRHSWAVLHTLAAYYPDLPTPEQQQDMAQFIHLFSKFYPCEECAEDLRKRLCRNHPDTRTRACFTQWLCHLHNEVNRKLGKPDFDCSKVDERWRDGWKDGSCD
M18AAP inhibitor: PfM18AAP enzyme inhibition | hit rate 1.2% among 290,000 | inhibition, % at 7.35 µM | recombinant PfM18AAP, H-Glu-NHMec fluorogenic cleavage;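 active means inhibition above the campaign mean inhibition over all tested compounds plus 3 SD, cut at about 28% in these data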;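 further: 0% = plate median of test compound wells and 100% = 2 mM ZnCl2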
SMARCA2 activ: increases SMARCA2 function in MMTV reporter cells; MG213 cells, MMTV-luciferase reporter, dexamethasone, overnight; activation, % at 9.1 µM; hit rate 1% among 370,000; AID 652017; in the data active means activation above about 7.8%;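 further: 0% = vehicle wells and 100% = reference activator wells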
MIN6 prolif: induces beta-cell replication in MIN6 cells; proliferation, % at 10 µM; hit rate 0.29% among 330,000; MIN6 cells proliferation, ATPlite luminescence, 48 h; cells starved in 0.2% serum; 100% = growth in 10% serum; AID 2380;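 active means compounds whose signal lies at least 3.5 SD above the mean of all wells on their plate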;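 further: 0% = DMSO-treated cells in low-serum medium and 100% = 10% serum control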
Granule exo inh: blocks lytic granule exocytosis; TALL-104 LAMP-1 surface exposure, flow cytometry; cells stimulated with thapsigargin and PMA; inhibition, % at 10 µM; hit rate 0.66% among 360,000;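 active means inhibition above about 55%, limit read from the data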
Starred values were filed as active, the others as inactive; ? = inconclusive; / = no result shown.

SMILES | GASC-1 inh | ALR inh | M18AAP inhibitor | SMARCA2 activ | MIN6 prolif | Granule exo inh
NS(=O)(=O)c1cccc(NC(=O)CSc2ncnc3ccccc23)c1 | -9 | 99* | 1 | -3 | 1 | -2
COc1c(OC)c2[nH]c(=O)cc3c4ccccc4n(c1=O)c23 | ? | -4 | / | 2 | -3 | -3
NC(=O)Cc1nc(-c2ccc(Br)cc2)cs1 | 5 | 0 | -6 | 3 | -3 | -1
CCC(C)(C)n1nnnc1C(c1ccc2ncccc2c1)N1CCN(c2nc3ccccc3s2)CC1 (configuration not stated) | -8 | -5 | 4 | -1 | -4 | 3
Fc1ccccc1-c1nc(NCCCN2CCOCC2)c2ccccc2n1 | -1 | / | -1 | -1 | 0 | -1
O=C(/C=C/c1ccc(O)c(O)c1)O[C@H](Cc1ccc(O)c(O)c1)C(=O)O | -11 | / | / | / | / | /
Cc1csc(SCC(=O)Nc2nccs2)n1 | 4 | -10 | / | -1 | 2 | -4
COc1cccc(N2C(=O)C(CC(=O)Nc3ccc(F)cc3)N(C3CCCCC3)C2=O)c1 (configuration not stated) | -5 | -2 | -15 | 0 | -1 | 0
Cc1ccc(-c2c(NC(=O)C3CC3)nc3ncccn23)cc1 | / | / | / | 0 | / | /
Cc1cc(C)c2nc(NNC(=O)c3ccc(S(=O)(=O)N4CC(C)CC(C)C4)cc3)sc2c1 (configuration not stated) | 1 | -2 | 29* | -2 | -7 | 2
O=C(NCc1n[nH]c(=S)n1-c1cccc(Cl)c1)c1ccc(S(=O)(=O)N2CCCC2)cc1 | -4 | 94* | 26 | -1 | 0 | 0
COc1ccc(C(=O)CSC2=C(C#N)C3(CCCCC3)C(C#N)=C(N)N2)cc1 | 25 | 87* | 4 | -3 | 0 | -12
CN1C(=O)C[C@@](C#N)(C(=O)Nc2nc3ccc(F)cc3s2)[C@H]1c1ccccc1 | / | / | / | -2 | / | /
O=C(CS(=O)(=O)c1ccccc1)Nc1nnc(Cc2ccccc2)s1 | 23 | 87* | 8 | -1 | -2 | 0
CC(C)C[C@@H](CN1CCCC1CN1C(=S)NC[C@@H]1Cc1ccc(O)cc1)N1C[C@H](Cc2ccc(O)cc2)N(CC2CCCCCC2)C1=S (some centres not stated) | / | / | / | 3 | / | 56*
CCC1(c2ccc(Cl)cc2)NC(=S)N(c2ccc(C)c(C)c2)N1 (configuration not stated) | 19 | 97* | 5 | -6 | -4 | 18
CCCn1c(Cc2ccccc2)n[nH]c1=S | 4 | 31 | 21 | 1 | -2 | -3
O=C(c1ccc(Sc2ccccc2)c([N+](=O)[O-])c1)N1CCOCC1 | 4 | -6 | 0 | 0 | 4 | 8
CCN(CC)C(=O)CC(c1ccc2c(c1)OCO2)c1c(OC)cc(OC)c2ccc(=O)oc12 (configuration not stated) | 1 | 4 | / | 0 | 6 | -8
COc1ccc(N2CCN(c3ccc(NC(=O)/C=C\C(=O)O)cc3)CC2)cc1 | 2 | 83* | 31* | -1 | -2 | 1
COCCn1c(C)cc(C2=NNC(=NC3CC3)SC2)c1C | 9 | 97* | 15 | -9 | -5 | -4
O=C(O)c1ccc(N2C(=O)CC(N3C(=O)/C(=C/c4ccc(Cl)cc4)SC3=S)C2=O)cc1 (configuration not stated) | -16 | 100* | 3 | 0 | -3 | -1
COc1ccc(N2CCN(C(CNC(=O)COc3ccccc3)c3ccco3)CC2)cc1 (configuration not stated) | 91 | 89* | / | -3 | 2 | 2
O=C(Nc1ccc2nc(-c3ccco3)c(-c3ccco3)nc2c1)NC1CC1 | 45 | / | 29* | / | -1 | -1
COc1cccc(NC(=O)C2CCCN2C(=O)NCc2ccccc2OC)c1 (configuration not stated) | / | / | / | -5 | / | /
SMILES | GASC-1 inh | ALR inh | M18AAP inhibitor | SMARCA2 activ | MIN6 prolif | Granule exo inh
Nc1nc(SCC(=O)c2cc3ccccc3o2)n[nH]1 | 2 | 98* | 25 | -4 | 0 | -3
CC(C)c1ccc(NC2CCCN(C(=O)CCN3CCCC3=O)C2)cc1 (configuration not stated) | 2 | 78* | 2 | -3 | -2 | 0
CCc1cc(-c2n[nH]c(=S)n2Cc2ccccc2)cs1 | 20 | 92* | 13 | -1 | 1 | 1
COc1ccc(OC)c(CNS(=O)(=O)c2ccccc2Br)c1 | / | / | / | -4 | / | /
CCOC(=O)[C@H]1O[C@@H]1C(=O)N[C@@H](CC(C)C)C(=O)NCCC(C)C | -5 | 86* | 3 | / | 2 | -9
COc1ccc(C(=O)OCCN2CCN(C3CN(Cc4cn(Cc5ccccc5C(F)(F)F)nn4)S(=O)(=O)C3)CC2)cc1OC (configuration not stated) | / | / | / | 2 | / | /
CCn1c2ccccc2c2cc(NC(=O)CSc3nnc(C4CC4)n3Cc3ccco3)ccc21 | -8 | 98* | -44 | -3 | -3 | -1
COc1cc(/C=C2\CCCc3c2nc2ccccc2c3C(=O)O)cc(OC)c1O | 1 | 99* | -24 | 2 | -3 | -2
Cc1cccc(OCC(=O)NNc2c3ccccc3nc3ccccc23)c1 | -2 | 99* | -8 | -2 | -3 | 3
CCOC(=O)CNC(=O)CSc1nc(-c2ccccc2)ns1 | -1 | 4 | 28* | -2 | -4 | 2
OCC1(CCc2ccccc2)CCCN(C/C=C/c2ccccc2)C1 (configuration not stated) | -8 | / | -6 | -1 | -5 | -6
CCN(CC)S(=O)(=O)c1ccc(C(=O)N2CCN=C2SCc2cccnc2)cc1 | -28 | 99* | 1 | 0 | -2 | 1
O=C(NCCNC(=O)c1ccccn1)c1ccc(Cl)cc1 | -5 | 2 | -3 | -1 | -3 | -3
C/C(=N/Nc1ccccc1C(=O)O)c1cccs1 | 4 | 95* | 8 | 3 | -2 | 6
Cn1cc(CN2CCC(C(=O)NC(c3ccc(F)cc3)c3ccc4ccccc4n3)CC2)c2ccccc21 (configuration not stated) | / | / | / | -2 | / | 37
Cc1ccccc1NC(=O)CC1SC(=O)N(c2ccccc2)C1=O (configuration not stated) | 11 | 97* | -17 | 5 | 0 | 1
CCN(CC)CCn1c2c(c(SCC(=O)Nc3cccc4ccccc34)nc1=O)CCC2 | -13 | 97* | / | -2 | 1 | 4
CCN(CC)CCn1c2c(c(SCC(=O)Nc3nc4ccccc4s3)nc1=O)CCC2 | 1 | 98* | / | 1 | 7 | 0
CC(C)(C)C1=CC(CC(N)=O)(C(C)(C)C)OC1=O (configuration not stated) | / | / | / | 1 | / | /
O=c1/c(=C\c2ccc3c(c2)OCO3)sc2n1CCCN=2 | -5 | -11 | 5 | 2 | -3 | -4
Cc1nc2ccc(NC(=O)COc3ccccc3)cc2s1 | / | / | 5 | 4 | / | -3
CC1CCc2c(sc(N)c2C(N)=O)C1 (configuration not stated) | -6 | -23 | 29* | -1 | -4 | -1

Screens as filed in PubChem.
